Hit rate of the full screen: of about 320,000 compounds, about 9,100 (2.8%) were called active. Where a call stands in place of a potency, no number is given. Not shown: some 3% with an inconclusive outcome. For the sample, actives were picked, then their nearest neighbours and some compounds at random. A number with no mark means an inactive call. The call rests on the fitted dose curve; in most records, active means well fitted activation curve with a large enough effect; inconclusive means small, poorly fitted or top-dose-only effect; inactive means no such curve, though single readings can be large or run the other way.
Potency means the concentration at half of the fitted maximal effect.

The nature of the assay: qHTS Assay for Rab9 Promoter Activators. Further: nearly all actives have a fitted effect of over 60% in size. To be noted: Huh7 Rab9 promoter-luciferase reporter, luminescence, 24 h; series mostly up to 9.22 µM. From the text: NIH Chemical Genomics Center [NCGC] NIH Molecular Libraries Probe Production centers Network [MLPCN] MLPCN Grant: MH089537-01 Assay Submitter (PI): Yiannis A. Ioannou NCGC Assay Overview: Niemann Pick Type C (NPC) is a rare neurodegenerative lipidosis that is characterized by lipid storage in the endosomal/lysosomal system. Treatment modalities for this devastating disease are currently non-existent due to the severe obstacles associated with accessing the central nervous system with proteins or genes (Ioannou, 2000). We have developed a new paradigm, termed "Orphan Receptor Bypass Therapy" (ORByT), to address these disorders. This paradigm posits the existence of endogenous "suppressor" proteins whose expression can dramatically improve LSD pathogenesis. The goal is the identification/discovery of small chemical compounds that can modulate the expression of these proteins and provide a new treatment modality for these devastating disorders. One such protein whose overexpression reverses aspects of the NPC phenotype is Rab9. We have developed and optimized a cell based luciferase reporter assay in 1536 well format for the identification of up-regulators of the Rab9 promoter.
The Rab9 promoter is cloned in front of the luciferase reporter gene, therefore […] promoter activation results in luciferase expression. Frozen stock of the Rab9 promoter transfected Huh7 cells were obtained from the laboratory of Dr. Yiannis Ioannou (The Mount Sinai School of Medicine, New York, NY). Cells were propagated and maintained at NCGC in medium containing RPMI-1640 supplemented with 10% FBS, 2mM L-glutamine, and 50ug/ml penicillin/streptomycin. Cells were harvested in and plated for assays in OP-MEM I reduced-serum medium supplemented with 10% FBS. The Amplite luciferase reporter gene assay kit was purchased from ABD Bioquest and prepared/stored according to manufacturers recommendations. qHTS Assay Setup: 1.Dispensed 5ul of Huh7 cells stably expressing Rab9-luciferase at a density of 1500 cells per well 1536-well plates. 2.Incubate cells at 37C, 5% CO2, and 95% humidity for 2 hours. 3.Transferred 23nl per well of compound in DMSO solution. 4.Incubated at 37C, 5% CO2, and 95% humidity for 24 hours. 5.Dispensed 3ul per well of Amplite reagent(ABD Bioquest) per well. 6.Incubate at ambient for 10 minutes. 7.Read using the luminescence protocol on the ViewLux plate reader (Perkin Elmer).
For orientation: qHTS replaces the single test concentration by a dilution series.
Turning to `COc1ccccc1CNC(=O)COC(=O)CNS(=O)(=O)c1ccc(NC(C)=O)cc1`, the Potency entry was “inactive”.
In the case of `c1ccc(Nc2nc(-c3ccncc3)cs2)nc1` it was 1.58 µM (active); in that of `O=C(Nc1ccccc1N1CCN(C(=O)c2ccccc2)CC1)c1ccc2c(c1)OCO2`, “inactive”; in that of `O=C(Nc1ccc(S(=O)(=O)N2CCCCC2)cc1)C1CCN(C(=O)c2ccc(F)cc2)CC1`, “inactive”.
For `Cc1cnc(NC(=O)CSc2c(Cl)cccc2Cl)s1`, the Potency entry is “inactive”.
As for `Cn1c(NC(=O)c2ccc3c(c2)OCO3)cc(=O)n(C)c1=O`, the entry is “inactive”; as for `O=C(O)Cc1sc(-c2ccccc2)nc1-c1cccs1`, “inactive”.
In the case of `COc1ccc(S(=O)(=O)N2CCN(CC(=O)N3c4ccccc4CC3C)CC2)cc1OC` (centres undefined), the Potency entry is “inactive”.
In the case of `Cc1ccc(S(=O)(=O)Nc2nc(C)cc(N/N=C/c3ccc(O)cc3)n2)cc1`, the Potency result is “inactive”.
In the case of `COc1ccccc1OCCNC(=O)CCNC(=O)c1ccccc1Cl` it was “inactive”.
As for `CC(=O)c1ccc(S(=O)(=O)NCCC(=O)N2CCN(c3ccccn3)CC2)cc1`, the Potency entry was “inactive”.
As to `Nc1ncnc2c1c(I)cn2[C@@H]1C[C@H](N)[C@@H](O)[C@H]1O`, the Potency entry was “inactive”.
In the case of `CC(NC(=O)c1cccc(S(=O)(=O)N2CCc3ccccc3C2)c1)c1ccco1` (centres undefined) it was “inactive”; in that of `O=C(NCC1CCCO1)c1ccc(S(=O)(=O)Nc2ccc(F)cc2)cc1` (centres undefined), “inactive”; in that of `CC1CCN(C(=O)COC(=O)CCC(=O)c2cccs2)CC1`, “inactive”.
With `N#C/C(=C(/O)COC(=O)COc1ccc(Cl)cc1)c1nc2ccccc2[nH]1`, the Potency entry is “inactive”.
As for `CC1CCN(C(=O)c2ccccc2NC(=O)Cc2ccccc2)CC1`, the entry is “inactive”; as for `Cc1ccccc1NC(=O)C1CCN(C(=O)NC2CCCCC2)CC1`, “inactive”.
Regarding `Cc1sc2ncn(CC(=O)NCCCC(=O)NCc3ccc(F)cc3)c(=O)c2c1C`, the Potency result was “inactive”.
In the case of `O=C(CN1CCCCC1)Nc1ccccc1C(=O)NC1CC1`, the Potency result is “inactive”.
Regarding `COc1ccc2sc(-c3ccc(N(C)C)cc3)c(C#CCO)c2c1`, the Potency entry was “inactive”.
Consider `Cc1ccc(-c2cc(C(=O)N/N=C/C=C/c3ccco3)c3ccccc3n2)cc1C`, for which the Potency result is “inactive”.
On to `CC(C)n1ncc2c(C(=O)Nc3ccc(CC#N)cc3)cc(C3CC3)nc21`, for which the Potency entry was “inactive”.
As for `NC(=O)c1ccsc1NC(=O)COC(=O)COc1ccc(C=O)cc1`, the entry is “inactive”.
On to `O=C(CN1CCc2ccccc2C1)Nc1cccc(S(=O)(=O)N2CCOCC2)c1`, for which the Potency entry is “inactive”.
For `O=C(OCC(=O)N1CCCCCC1)c1cnc(Cl)c(Cl)c1`, the Potency result is “inactive”.
Regarding `COc1ccc(NC(=O)C2COc3ccccc3O2)cc1` (centres undefined), the Potency was 3.16 µM (active).
With `O=C(CCc1ccccc1)NNc1ccc(F)cc1`, the Potency entry was “inactive”.
As for `COc1ccc(-c2noc(-c3cccc(OC)c3OC)n2)cc1OC`, the Potency is 2.24 µM (active).
In the case of `Nc1c(C(=O)Nc2ccc3c(c2)OCCO3)nnn1Cc1ccccc1` it was 1.26 µM (active); in that of `CC(C(=O)N1CCc2ccccc21)N(C)CC(=O)Nc1ccc(F)cc1` (centres undefined), “inactive”; in that of `CCN1/C(=C/C(=S)Nc2ccccc2)Sc2ccccc21`, 2.82 µM (active).
On to `Cc1ccc(C)c(OCC(=O)NNC(=O)C2CCC2)c1`, for which the Potency entry was “inactive”.
As for `Cc1cc(CN(C)C(=O)c2cc(COc3ccc(C)c(C)c3)on2)n[nH]1`, the figure is 2 µM (active).
In the case of `Cc1ccc(C(=O)OCC(=O)NCc2cc(C)c(O)c(C)c2)cc1S(=O)(=O)N1CCCCC1` it was “inactive”.
In the case of `CN1CCN(S(=O)(=O)c2cccc(C(=O)Nc3sccc3C#N)c2)CC1`, the Potency entry was “inactive”.
For the compound `CSCCC(NC(=O)c1ccco1)C(=O)NCCc1ccc(F)cc1` (centres undefined), the Potency entry is “inactive”.
In the case of `O=C(Nc1ccc2sc3ccccc3c(=O)c2c1)c1ccccc1Cl`, the Potency was 2.82 µM (active).
Turning to `CCC(=O)Nc1ccc(-c2ccc(N3CCCCC3)nn2)cc1`, the Potency is 1.58 µM (active).
In the case of `Cc1cccc(NS(=O)(=O)c2ccc(C)c(C(=O)NCC(c3ccccc3)N(C)C)c2)c1` (centres undefined), the Potency result is “inactive”.
In the case of `COc1ccc2c(C)cc(SCC(=O)NCC3CCCO3)nc2c1` (centres undefined) it was “inactive”.
For `CCOC(=O)C1(Cc2ccccc2C)CCCN(C(=O)CCc2c(C)noc2C)C1` (centres undefined), the Potency result is “inactive”.
`COC(=O)c1ccc(NCC(=O)N2CCCCCC2)cc1`: the Potency entry was “inactive”.
As for `COc1ccc(C(=O)Cc2cnn(-c3ccccc3)c2)c(O)c1`, the Potency was 3.16 µM (active).
On to `CN(c1ccccc1)S(=O)(=O)c1ccc(C(=O)NCCc2ccccc2)cc1`, for which the Potency entry was “inactive”.
For `O=C(CN1C(=O)c2ccccc2S1(=O)=O)NC1CCCCC1`, the Potency entry was “inactive”.
As to `CC(=O)c1c(C)[nH]c(C(=O)COc2ccc3c(C)cc(=O)oc3c2)c1C`, the Potency result is “inactive”.
As for `NNC(=O)c1cccc(COCC(F)(F)C(F)F)c1`, the entry is “inactive”; as for `O=C(CSc1nnc(Nc2ccccc2)s1)Nc1cccnc1Cl`, “inactive”; as for `O=C(Nc1ccccc1)c1ccc2c(c1)OCO2`, 2.51 µM (active).
As to `CC1CCCCC1NC(=O)NC(=O)COC(=O)C1=NN(c2ccccc2)C(=O)CC1` (centres undefined), the Potency result was “inactive”.
As for `Cc1cc(OCc2cc(C(=O)NCc3cc(C(C)C)no3)no2)cc(C)c1Cl`, the figure is 1 µM (active); as for `O=C(CNC(=O)c1ccccc1Br)NNC(=O)c1cccs1`, “inactive”; as for `COc1ccc(OC)c(-c2csc(NC(=O)COC(=O)C3CC3)n2)c1`, “inactive”.

Source of the values: PubChem BioAssay AID485297 (National Center for Advancing Translational Sciences (NCATS), 2010).
